Tau FP inhib: qHTS for Inhibitors of Tau Fibril Formation, Fluorescence Polarization. K18 P301L tau heparin fibrillization, Alexa594 FP, 6 h. 280,000 tested, 0.39% active. Microtubule-associated protein tau (Homo sapiens), P10636. Potency, µM (series often up to 57.7 µM), inactives show at the highest dose activity, negative = inhibition, usual class: inhibitors; note: nearly all actives have a fitted effect of over 55% in size
Target sequence (P10636 561-689 P618L limits assumed): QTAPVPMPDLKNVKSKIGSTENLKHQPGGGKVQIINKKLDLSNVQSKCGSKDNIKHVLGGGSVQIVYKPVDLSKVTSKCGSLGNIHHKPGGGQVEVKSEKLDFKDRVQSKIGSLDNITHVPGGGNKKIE
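Steps: dispense K18 P301L tau (15 uM plus 0.24 uM Alexa 594 tracer, final) in pH 7 sodium acetate; add compound; add heparin (20 uM final); incubate 6 hr, 37 C; add ThT (30 uM final); after 1 hr ambient, read FP.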
TR SRC2 fluor cs: Total Fluorescence Counterscreen for Inhibitors of the Interaction of Thyroid Hormone Receptor and Steroid Receptor Coregulator 2. TRb/SRC2 Texas Red total fluorescence interference. Potency, µM (doses to about 106 µM), inactives show at the highest dose fluorescence change, negative = quenching. 280,000 tested, 0.29% active. AID 1479, 2009; active = well fitted curve in either direction with a large enough effect; inconclusive = small, poorly fitted or top-dose-only effect
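Human TRβ ligand-binding domain (0.6 uM) and Texas Red SRC2 peptide (20 nM) in Tris buffer with 1 uM T3 and 5% DMSO were incubated with pinned compound for 5 hr at ambient temperature. Total fluorescence was computed as S + 2P (555/632 nm).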
Tau fluor counter: Counterscreen qHTS for Inhibitors of Tau Fibril Formation, Fluorescence Polarization; 280,000 tested, 0.93% active; Potency, µM (titrated, usually from 57.7 µM), for inactives: at the top dose activity change, negative = decrease; tau K18 P301L Alexa594 fluorescence, heparin fibrillization; note: nearly all actives have a fitted effect of over 55% in size
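Human tau K18 P301L (15 uM unlabeled, 0.24 uM Alexa 594-labeled) in 100 mM sodium acetate pH 7 with 20 uM heparin, 6 hr at 37 C. ThT 30 uM added, 1 hr ambient; Alexa 594 FP and total fluorescence read at 555/632 nm.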
Tau ThT inhib: qHTS for Inhibitors of Tau Fibril Formation, Thioflavin T Binding; Microtubule-associated protein tau (Homo sapiens), P10636; recombinant tau K18 P301L (four-repeat tau fragment), heparin-induced fibrillization, ThT fluorescence; Potency, µM (doses to about 57.4 µM), without a hit: at the top dose activity, negative = inhibition, hits mostly inhibitors; 270,000 tested, 2.1% active; AID 1460, 2008; note: nearly all actives have a fitted effect of over 55% in size
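Tau K18 P301L fragment (15 uM unlabeled plus 0.24 uM Alexa 594-labeled) in 100 mM sodium acetate pH 7 with compound, fibrillization induced by 20 uM heparin for 6 hr at 37 C. Thioflavin T (30 uM) added, fluorescence read after 1 hr (ex 450, em 510 nm).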
TRb-SRC2 inh: qHTS for Inhibitors of the Interaction of Thyroid Hormone Receptor and Steroid Receptor Coregulator 2. Thyroid hormone receptor beta (Homo sapiens), P10828. TRbeta-SRC2 peptide binding, fluorescence polarization; receptor liganded with 1 µM T3. Potency, µM (series often up to 106 µM), inactives show at the highest dose activity change, negative = inhibition, actives largely listed as inhibitors. 280,000 tested, 0.065% active. AID 1469, 2008;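 note: plate controls were bound peptide for no effect and peptide without receptor for full effect; nearly all actives have a fitted effect of over 50% in size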
Target sequence (P10828 whole entry, looked up): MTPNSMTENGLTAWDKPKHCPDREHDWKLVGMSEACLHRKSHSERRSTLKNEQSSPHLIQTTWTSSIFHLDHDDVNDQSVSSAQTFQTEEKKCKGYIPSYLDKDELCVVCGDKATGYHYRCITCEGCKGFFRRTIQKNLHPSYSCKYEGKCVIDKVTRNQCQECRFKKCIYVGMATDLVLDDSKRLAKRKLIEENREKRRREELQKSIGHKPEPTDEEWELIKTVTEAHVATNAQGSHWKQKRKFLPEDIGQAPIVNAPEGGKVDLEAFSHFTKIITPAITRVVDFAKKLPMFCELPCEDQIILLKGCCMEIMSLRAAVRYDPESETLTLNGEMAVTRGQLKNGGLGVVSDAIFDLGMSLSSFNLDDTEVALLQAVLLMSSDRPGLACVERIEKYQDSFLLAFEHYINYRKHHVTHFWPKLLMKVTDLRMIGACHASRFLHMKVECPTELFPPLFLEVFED
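Human TRb LBD (0.6 uM) plus Texas Red-labeled SRC2 peptide (20 nM), 1uM T3, 5% DMSO, 5 hr at ambient temperature. Decreased polarization (555/632 nm) flags inhibition; data normalized to free and bound peptide controls.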
GoLoco inh red: qHTS Assay for Inhibitors of RGS12 GoLoco Motif Activity (Red Fluorophore); Guanine nucleotide-binding protein G(i) subunit alpha-1 (Homo sapiens), P63096; Gai1:RGS12 GoLoco peptide FP, rhodamine, 10 min; Potency, µM (doses to about 61.6 µM), without a hit: at the highest dose activity, negative = inhibition, usual class: inhibitors; 230,000 tested, 0.44% active; AID 880, 2007; active = well fitted inhibition curve with a large enough effect, not every such curve was filed as active; inactive = no such curve, though single readings can be large or run the other way; note: nearly all actives have a fitted effect of over 30% in size
* = called active by the depositor; ! = not confirmed by another sample; [ ] = remark or other dose. Shown are actives, neighbours in structure and some others; about 3.1% of the full set was active somewhere. Unless noted, calls come from the whole dose curve; as a rule, active = well fitted curve in the direction sought with a large enough effect; inconclusive = small, poorly fitted or top-dose-only effect, or another doubt; inactive = no such curve, though single readings can be large; an effect the other way counts as inactive or inconclusive. Unless noted, % is set by controls: 0 for no effect and ±100 for the full control effect; potency is the fitted concentration of half-maximal effect.

For Cn1cccc1/C=C(\C#N)C(N)=S the results were Tau FP inhib 7%, TR SRC2 fluor cs 1%, Tau fluor counter -9%, Tau ThT inhib inconclusive, TRb-SRC2 inh 2% and GoLoco inh red 10%.
Cc1ccccc1C(=O)NCC(=O)O was read as Tau FP inhib -7%, TR SRC2 fluor cs -1%, Tau fluor counter 2%, Tau ThT inhib 0%, TRb-SRC2 inh 5% and GoLoco inh red 1%.
COc1ccc(C2C3=C(CC(C)(C)CC3=O)N(CCN3CCOCC3)C3=C2C(=O)CC(C)(C)C3)cc1 was read as Tau FP inhib 1%, TR SRC2 fluor cs 2%, Tau fluor counter -2%, Tau ThT inhib -6%, TRb-SRC2 inh 1% and GoLoco inh red 2%.
`O=C(CCc1ccccc1)NC(NC(=S)Nc1cccc(Cl)c1)C(Cl)(Cl)Cl` (centres undefined) gave Tau FP inhib 14µM*, TR SRC2 fluor cs 0%, Tau fluor counter 0%, Tau ThT inhib 10%, TRb-SRC2 inh -25% and GoLoco inh red 5%.
For NC(=O)c1cccc(N=Cc2cc(Cl)cc(Cl)c2O)c1 the results were Tau FP inhib 11%, TR SRC2 fluor cs -5%, Tau fluor counter 4%, Tau ThT inhib 1%, TRb-SRC2 inh -5% and GoLoco inh red 16%.
CC1C2(C)OC(=N)C(C#N)(C(C)O2)C1(C#N)C#N (centres undefined) was read as Tau FP inhib -12%, TR SRC2 fluor cs 21%, Tau fluor counter -2%, Tau ThT inhib inconclusive, TRb-SRC2 inh inconclusive and GoLoco inh red 25µM*.
For CCn1ccc2cc(S(=O)(=O)N3CCC(C(=O)NCc4cccc(C)c4)CC3)ccc21 the results were Tau FP inhib -4%, TR SRC2 fluor cs -8%, Tau fluor counter -16%, Tau ThT inhib -1% and TRb-SRC2 inh 5%.
Screening O=C(Nc1ccc(O)c(-c2nc3ccccc3s2)c1)c1cccs1 returned Tau FP inhib 0%, TR SRC2 fluor cs -4%, Tau fluor counter -1%, Tau ThT inhib 5%, TRb-SRC2 inh -5% and GoLoco inh red -1%.
CC(=O)c1ccc(NC(=O)CC2Nc3cccc4cccc(c34)NC2=O)cc1 (centres undefined) was read as Tau FP inhib inconclusive, TR SRC2 fluor cs -6%, Tau fluor counter 25µM*[quencher], Tau ThT inhib 14µM*, TRb-SRC2 inh -4% and GoLoco inh red 1%.
`O=C(Nc1ccc(N2CCN(C(=O)c3ccc(Cl)cc3)CC2)cc1)c1cc2ccccc2o1` gave Tau FP inhib 6%, TR SRC2 fluor cs 2%, Tau fluor counter inconclusive, Tau ThT inhib inconclusive, TRb-SRC2 inh 8% and GoLoco inh red -2%.
`c1ccc2c3c([nH]c2c1)C1(CCCCC1)NCC3` gave Tau FP inhib -4%, TR SRC2 fluor cs -3%, Tau fluor counter -4%, Tau ThT inhib -5%, TRb-SRC2 inh 8% and GoLoco inh red 6%.
Screening N#Cc1ccc(NC(=O)COCc2cc(-c3ccc(F)cc3)on2)cc1 returned Tau FP inhib -19%, TR SRC2 fluor cs -2%, Tau fluor counter -25%, Tau ThT inhib -9% and TRb-SRC2 inh -2%.
COc1ccc(-c2nc(SCC(=O)Nc3ccc4c(c3)OCCO4)c(-c3ccc(F)cc3)[nH]2)cc1 was read as Tau FP inhib inconclusive, TR SRC2 fluor cs -9%, Tau fluor counter 8.9µM*[quencher], Tau ThT inhib -1% and TRb-SRC2 inh 0%.
O=C(N/N=C/C=C\c1cccc([N+](=O)[O-])c1)c1cccnc1 was read as Tau FP inhib 10%, TR SRC2 fluor cs -1%, Tau fluor counter inconclusive, TRb-SRC2 inh -2% and GoLoco inh red 8%.
`O=C(Nc1ccc2c(c1)OCO2)c1cccs1` gave Tau FP inhib 0%, TR SRC2 fluor cs 0%, Tau fluor counter -12%, Tau ThT inhib -11%, TRb-SRC2 inh 5% and GoLoco inh red 20%.
COc1ccccc1Nc1nc(-c2sc(NC(=O)c3ccco3)nc2C)cs1 was read as Tau FP inhib 11%, TR SRC2 fluor cs 1%, Tau fluor counter inconclusive, Tau ThT inhib 3.5µM*, TRb-SRC2 inh 7% and GoLoco inh red 9%.
`O=c1[nH]c2ccccc2nc1/C=C(\O)C1CC1` gave Tau FP inhib 6%, TR SRC2 fluor cs -5%, Tau fluor counter 7%, Tau ThT inhib 1%, TRb-SRC2 inh 3% and GoLoco inh red 19%.
`CCCCCC(=O)Nc1nc(C)c(-c2csc(Nc3ccc(Cl)cc3)n2)s1` gave Tau FP inhib 8%, TR SRC2 fluor cs 2%, Tau fluor counter 10µM*[quencher], Tau ThT inhib 11µM*, TRb-SRC2 inh -5% and GoLoco inh red 45%.
Screening CCCSc1nc(O)c(C(c2ccc(OC)c(O)c2)c2c(O)nc(SCCC)n(C)c2=O)c(=O)n1C returned Tau FP inhib inconclusive, TR SRC2 fluor cs -1%, Tau fluor counter -16%, Tau ThT inhib 4µM*, TRb-SRC2 inh -3% and GoLoco inh red 2%.
`CN1CCN(C2=C(Cl)C(=O)N(c3ccc(Cl)c(Cl)c3)C2=O)CC1` gave Tau FP inhib inconclusive, TR SRC2 fluor cs 1%, Tau fluor counter -28%, Tau ThT inhib 14µM*, TRb-SRC2 inh -3% and GoLoco inh red -2%.
Screening CCOc1ccc(-n2c(C)cc(/C=N/N(C)C)c2C)cc1 returned Tau FP inhib -10%, TR SRC2 fluor cs -2%, Tau fluor counter -14%, Tau ThT inhib inconclusive, TRb-SRC2 inh -7% and GoLoco inh red 34%.
C/C(=N\NC(=O)c1cc(-c2cccnc2)nc2ccccc12)c1ccc(O)cc1O was read as Tau FP inhib 20%, TR SRC2 fluor cs -1%, Tau fluor counter inconclusive, Tau ThT inhib 7.9µM*, TRb-SRC2 inh -1% and GoLoco inh red 16%.
`CCCOc1ccc(CN2C(=O)C(=O)c3cccc(C)c32)cc1` gave Tau FP inhib -3%, TR SRC2 fluor cs -3%, Tau fluor counter -26%, Tau ThT inhib 18µM* and TRb-SRC2 inh -9%.

From PubChem BioAssay
